From PubChem BioAssay (NCATS)
Active and inactive are the calls of the source. Entries that show only a call come without a potency. The call rests on the fitted dose curve; in most records, active means well fitted inhibition curve with a large enough effect; inconclusive means small, poorly fitted or top-dose-only effect; inactive means flat fitted curve, though single readings scatter. Where a SMILES comes first, the peptide text is derived from it. The star is where a group is joined. βNA = c1ccc2cc(N*)ccc2c1; Cbz = O=C(OCc1ccccc1)*

The compounds below were run on Nanoluciferase (engineered Oplophorus gracilirostris luciferase) (assay: Primary Nanoluciferase (NLuc) qHTS assay for identification of artifact compounds. (AID 1845222)). Settings: NLuc-conditioned medium, Nano-Glo luminescence, 5 min; series mostly up to 54.1 µM.
Text: PI: Alexander Tropsha Ph.D.
UNC Eshelman School of Pharmacy
University of North Carolina, Chapel Hill, North Carolina
Hits from high-throughput screening (HTS) of chemical libraries are often false positives due to their interference with the assay detection technology. In response to this problem, we generated the largest publicly available library of chemical liabilities and developed a free webtool to predict HTS artifacts, both of which are described herein. More specifically, we generated, curated, and integrated HTS datasets for thiol reactivity, redox activity, and luciferase (firefly and nano) activity. Using these curated datasets, we developed and validated several Quantitative Structure-Interference Relationship (QSIR) models to predict nuisance behavior. […] These models were employed for virtual profiling of the National Center for Advancing Translational Science's (NCATS) in-house library, and 256 compounds for each assay were selected for the experimental validation of nuisance behavior. The BA for these external predictions ranged from 58 to 78% for compounds within the applicability domains of the models. […] The models developed in this study, along with aggregation models previously developed by our group (SCAM Detective) were implemented in "Liability Predictor," an online tool which may be used as part of chemical library design or for triaging HTS hits. Both the models and the curated datasets are publicly available at https://liability.mml.unc.edu/.
SEQUENCE No. (e.g., 1, 2, 3, etc.); […] (e.g., Cells, Incubation, Reagent, etc.); VALUE; DESCRIPTION.
1; Reagent; 2 uL; Nanoluciferase media.
2; Compounds and control; 16 nL; Kalypsis pin tool (Wako USA) equipped with a 1536-well pin head.
4; Reagent; 2 uL; Luciferase enzyme.
6; Detection; Luminescence, ViewLux microplate reader.
NOTES (numbers refer to Sequence numbers above)
1. Medium was collected from the culture flasks of NLuc-expressing S16 cells (80% confluent) prior to cell plating, filtered through a 0.22um filter, and frozen at -20C prior to use. Media was diluted (1:55) and 2 uL was dispensed into all wells of a 1536-well assay plate (solid-bottom white plate; Greiner Bio One, Monroe, NC).
2. A Wako Pin-tool (Wako Automation, Richmond, VA) was used to transfer 16 nL of compounds (consisting of 7-plates in qHTS format, final concentration range 18.3 nM to 114 uM) or control Cilnidipine (final concentration range 623 nM to 80 uM).
3. 15 min. incubation at room temperature protected from light.
4. 2 uL of NLuc substrate (1:100 in Nano-Glo luciferase buffer; Nano-Glo luminescence assay, Promega, Madison, WI) was dispensed for a final assay volume of 4 uL.
5. Plates were centrifuged (121xg, 15 seconds) and incubated for 5 minutes.
6. Samples were read for luminescence on a ViewLux CCD imager (PerkinElmer). Data were normalized to no-enzyme (0% activity) and no-inhibitor (DMSO; 100%) controls and the resulting percent inhibition data were fitted to a 4-parameter Hill equation using NCATS in-house software.
Potency means the concentration at half of the fitted maximal effect.

Row | Compound | Potency | activity, negative = inhibition
1 | C=CC1(C)CC=C2C(CCC3C(C)(C(=O)O)CCCC23C)C1 (stereo not given) | inactive | 
2 | CCC[C@H](N[C@@H](C)C(=O)N1[C@H](C(=O)O)C[C@@H]2CCCC[C@@H]21)C(=O)O | inactive | 
3 | CCC(C)C(N)C(=O)NCCN1CCOCC1 (stereo not given) | inactive | 
4 | CCOc1ccc(-c2cc(NC(=O)c3c(F)cccc3F)c(C(=O)O)s2)cc1 | 12 µM (active) | 
5 | COc1ccc2c(c1)N1C(=O)C[C@@]34C=CC[N@+]5([O-])CC[C@H]2[C@H](CC3)[C@@]145 | inactive | 
6 | O=C(Cc1ccccc1)OC[C@H]1O[C@H](O[C@H]2O[C@H](CO)[C@@H](O)[C@H](O)[C@H]2O)[C@H](O)[C@@H](O)[C@@H]1O | inactive | 
7 | C[C@@H](CC[C@@H]1[C@@]2(C)CCCC(C)(C)C2CC[C@@]1(C)O)CC(=O)O (stereo not given in full) | inactive | 
8 | C=CC(C)(O)CC/C=C(\C)COC1O[C@H](CO)[C@@H](O)[C@H](O)[C@H]1O (stereo not given in full) | inactive | 
9 | COC(=O)c1ccccc1O[C@@H]1O[C@H](CO[C@@H]2OC[C@@H](O)[C@H](O)[C@H]2O)[C@@H](O)[C@H](O)[C@H]1O | inactive | 
10 | CNc1nc(Cc2ccccc2)nc2c1CCNC[C@@H]2C | inactive | 
11 | CNC(=O)c1ccc2c(c1)CCO[C@H]2CCN1CCN(c2ccc(C(N)=O)cc2)CC1 | inactive | 
12 | CC1=CCC[C@@H]2[C@](CCc3ccoc3)(C(=O)O)[C@H](C)CC[C@@]12C | inactive | 
13 | O=C(OC(C(F)(F)F)C(F)(F)F)N1CCN(Cc2cccc(Oc3ccccc3)c2)CC1 | inactive | 
14 | C=C1CC2C3(C)C(O)CC(=O)C(C)(C)C3C(O)C(OC(C)=O)C2(C)C2C(=O)OC(C)(C(=O)OC)C(=O)C12C (stereo not given) | inactive | 
15 | CC(C)=C1C[C@@]2(C)C(=CC1=O)CC[C@@H](O)[C@@H]2C | inactive | 
16 | C=C1CC23CC(=O)C4C(CO)(CO)CCCC4(C)C2CCC1C3 (stereo not given) | inactive | 
17 | CC1CCC2C(C)(C)C(O)C(O)CC2(C)C12Cc1c(O)cc(CO)c(C=O)c1O2 (stereo not given) | inactive | 
18 | COc1cccc(OC)c1-c1nc(C(=O)N[C@@H](CC(C)C)C(=O)O)cn1-c1ccnc2cc(Cl)ccc12 | inactive | 
19 | COC(=O)C1=COC(OC2OC(CO)C(O)C(O)C2O)C2C(C)CC(=O)C12O (stereo not given) | inactive | 
20 | CC/C=C/C(O)C(O)C1=C(C)C(=O)C2(O1)C(=O)NC(OC)(C(=O)c1ccccc1)C2O (stereo not given) | inactive | 

Row | Compound | Potency | activity, negative = inhibition
21 | CN(C)CC(c1ccc(O)cc1)C1(O)CCCCC1 (stereo not given) | inactive | 
22 | CC1OC(O[C@@H]2[C@@H](O)[C@H](OC(=O)[C@]34CCC(C)(C)C[C@H]3C3=CCC5[C@@]6(C)CC[C@H](O[C@@H]7O[C@H](C(=O)O)[C@@H](O)[C@H](O[C@@H]8OC[C@@H](O)[C@H](O)[C@H]8O)[C@H]7O[C@@H]7O[C@H](CO)[C@H](O)[C@H](O)[C@H]7O)[C@@](C)(C=O)C6CC[C@@]5(C)[C@]3(C)C[C@H]4O)O[C@H](C)[C@@H]2OC2OC(C)C(OC3OCC(O)C(O)C3O)C(O)C2O)C(O)C(O)C1O (stereo not given in full) |  | 2.13% [at 11.6 µM] (inactive)
23 | COc1cc([C@H]2OC[C@](O)(Cc3ccc(O[C@@H]4O[C@H](CO)[C@@H](O)[C@H](O)[C@H]4O)c(OC)c3)[C@@H]2CO)ccc1O | inactive | 
24 | CC1(C)CC[C@]2(C(=O)O[C@@H]3O[C@H](CO)[C@@H](O)[C@H](O)[C@H]3O)CC[C@]3(C)C(=CCC4[C@@]5(C)CC[C@H](O[C@@H]6O[C@H](C(=O)O)[C@@H](O[C@@H]7O[C@H](CO)[C@@H](O)[C@H](O)[C@H]7O)[C@H](O)[C@H]6O)C(C)(C)C5CC[C@]43C)C2C1 (stereo not given in full) |  | 4.13% [at 11.6 µM] (inactive)
25 | COc1cnc(-c2ccc(Cn3c(CC(C)(C)C(=O)O)c(SC(C)(C)C)c4cc(OC[C@@H]5Cc6ccccc6N5C(C)=O)ccc43)cc2)nc1 | inactive | 
26 | CCc1cc(CC[C@]2(C3CCCC3)CC(O)=C(Cc3nc4nc(C)cc(C)n4n3)C(=O)O2)cc(CC)n1 | inactive | 
27 | CC(C)CC(NC(=O)OCc1ccccc1)C(=O)NC(CC(C)C)C(=O)NC(CCC(=O)O)C(=O)Nc1ccc2ccccc2c1 (stereo not drawn) (Cbz-Leu-Leu-Glu-βNA; configuration not given here) | inactive | 
28 | O=[N+]([O-])c1cc(Cl)ccc1S(=O)(=O)N1CCN(Cc2ccccc2)CC1 | inactive | 
29 | COC(=O)c1c(CC=C(C)C)c(OC2OC(CO)C(O)C(O)C2O)c2ccccc2c1OC1OC(CO)C(O)C(O)C1O (stereo not given) | inactive | 
30 | C=C1CC[C@H]2[C@@](C)(CCC(O)[C@@]2(C)CO)[C@@H]1/C=C/C(=C\C(=O)O)C(=O)O (stereo not given in full) | inactive | 
31 | C=C1CC23CC1CCC2C12OC(=O)C(C)(C(O)CC1O)C2C3C(=O)O (stereo not given) | inactive | 
32 | CC(C)[C@@H](C(=O)O)N1Cc2c(cc(O)c3c2O[C@]2(C3)[C@H](C)CCC3C(C)(C)[C@H](O)[C@H](O)C[C@@]32C)C1=O (stereo not given in full) | inactive | 
33 | CCC12CCCN3CCc4c(n(c5ccccc45)C(O)C1)C32 (stereo not given) | inactive | 
34 | COc1cc(C2Oc3c(OC)cc(/C=C/C(=O)OC4CC(O)(C(=O)O)CC(O)C4O)cc3C2CO)ccc1O (stereo not given) | inactive | 
35 | C[C@@H]1O[C@@H](OC2C(O[C@H]3[C@H](O[C@H]4CC[C@@]5(C)C(CC[C@]6(C)C5CC=C5C7CC(C)(C)CC(O)[C@]7(C)CC[C@]56C)C4(C)C)O[C@H](C(=O)O)[C@@H](O)[C@@H]3O)OC(CO)C(O)C2O)[C@H](O)[C@H](O)[C@H]1O (stereo not given in full) |  | 0% [at 11.6 µM] (inactive)
36 | CC1CC(O)/C=C/C(O)/C=C\C(=O)O1 (stereo not given) | inactive | 
37 | COc1cccc(C(=O)NCCNc2nc3cc(C)cc(C)c3cc2C#N)c1 | inactive | 
38 | COc1ccc(C2(O)c3c(ccc4c3OC(C)(CCC=C(C)C)C=C4)NC(=O)C2OC)cc1 (stereo not given) | inactive | 
39 | CC(=O)O[C@H]1[C@H](O[C@H]2CC[C@]34C[C@]35CC[C@]3(C)[C@@H]([C@@]6(C)CC[C@@H](C(C)(C)O)O6)[C@@H](O)C[C@@]3(C)[C@@H]5C[C@H](O[C@@H]3O[C@H](CO)[C@@H](O)[C@H](O)[C@H]3O)[C@H]4C2(C)C)OC[C@@H](OC(C)=O)[C@@H]1O | inactive | 
40 | COC(=O)C1=CO[C@@H](O[C@@H]2O[C@H](CO)[C@@H](O)[C@H](O)[C@H]2O)[C@@H]2[C@@H](C(=O)O)CC[C@H]12 | inactive | 
